Screening results deposited in PubChem BioAssay by several laboratories.
A selection: hits, their analogues and other compounds. The true share with any hit is near 2.3%.
Mcl1-Noxa inh: Mcl-1/Noxa interaction inhibition; 220,000 tested, 1.5% active; TR-FRET Mcl-1/Noxa peptide binding, 2 h; AID 1022; inhibition, % at 21.7 µM;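 active means compounds that cut the protein-peptide binding signal by more than 50% relative to plate controls in a single-dose test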;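 further: His-tagged Mcl-1 with rhodamine Noxa BH3 peptide and terbium anti-His antibody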
Bim-Mcl-1: inhibitors of Bim-Mcl-1 interaction, human; Bead-based flow cytometry, Bim peptide-Mcl-1 binding; inhibition, % at 10 µM; 190,000 tested, 0.1% active; AID 1009; in the data active means inhibition above about 40%
BCLXL inh: blocks human Bcl-xL binding to Bim BH3 peptide. Q07817. inhibition, % at 10.9 µM. GST-Bcl-xL / FITC-Bim BH3 peptide fluorescence polarization. AID 2129. 320,000 tested, 0.7% active;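 active means inhibition above the mean of all tested compounds plus 3 SD, cutoff set per campaign, cut at about 30% in these data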;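 further: inhibitors lower millipolarization by displacing the labeled peptide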
MCL1 BIM primary: inhibitors of human MCL1 binding to BIM-BH3 peptide. GST-MCL1 / FITC-Bim-BH3 fluorescence polarization. 320,000 tested, 0.68% active. Q07820. inhibition, % at 10.9 µM. AID 2057;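 active means inhibition above the mean inhibition of all tested compounds plus 3 SD, set per campaign, cut at about 40% in these data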;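 further: higher means more loss of mP so more displacement of Bim peptide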
GLD-1 RNA inh: GLD-1-TGE RNA interaction inhibition (C. elegans); 320,000 tested, 0.44% active; purified GLD-1 + fluorescein TGE RNA, fluorescence polarization; AID 2280; inhibition, % at 5.96 µM; Q17339;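 active means percent inhibition above a per-plate cutoff, the plate mean of test compounds plus 3 SD, cut at about 30% in these data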
Target sequence (Q17339 whole entry, looked up): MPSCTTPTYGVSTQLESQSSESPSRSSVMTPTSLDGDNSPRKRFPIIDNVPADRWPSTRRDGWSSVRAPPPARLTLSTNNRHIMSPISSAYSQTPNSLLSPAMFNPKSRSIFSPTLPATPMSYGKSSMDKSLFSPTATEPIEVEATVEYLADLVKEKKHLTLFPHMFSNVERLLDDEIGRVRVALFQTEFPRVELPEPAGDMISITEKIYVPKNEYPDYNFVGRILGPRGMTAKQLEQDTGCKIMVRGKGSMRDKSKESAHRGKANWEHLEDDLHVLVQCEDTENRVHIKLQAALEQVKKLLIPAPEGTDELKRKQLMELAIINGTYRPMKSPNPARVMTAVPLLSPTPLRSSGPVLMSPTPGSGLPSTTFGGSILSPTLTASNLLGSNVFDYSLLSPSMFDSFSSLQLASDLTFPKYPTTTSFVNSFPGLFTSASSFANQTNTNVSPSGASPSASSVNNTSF
Mcl1 Bid PPI: disrupts binding of human Mcl-1 to Bid peptide | TR-FRET Mcl-1/Bid-Dy647 peptide binding, 1536-well | Q07820 | inhibition, % at 21.7 µM | 220,000 tested, 0.97% active;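 active means compounds that cut the binding signal by more than half at the single screening dose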;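 further: His-tagged Mcl-1 with europium anti-His antibody binding Bid BH3 peptide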
Hits are given with their value; - = inactive; . = no result given.

SMILES	Mcl1-Noxa inh	Bim-Mcl-1	BCLXL inh	MCL1 BIM primary	GLD-1 RNA inh	Mcl1 Bid PPI
COc1ccc(NC(=O)c2ccc(Cl)nc2)cc1S(=O)(=O)N1CCOCC1	.	.	-	-	-	.
NCCNC[C@@H]1COC2(CCCCCCCCCCC2)O1	-	.	-	-	-	59
COc1ccc(NC(=O)c2ccccc2N(Cc2ccccc2)S(C)(=O)=O)cc1	83	-	-	-	-	-
COC(=O)c1ccc(=O)c2nc3/c(=C/O)c(O)cc(=O)c3[nH]c12	98	.	90	97	-	75
CCN1/C(=C/C=C/C=C/C=C/c2sc3ccccc3[n+]2CC)Sc2ccccc21	.	.	-	-	-	.
COc1cccc(C(=O)OC(C)C(=O)NCC2CCCCC2)c1 (stereo unspecified)	.	.	-	-	-	.
O=C(CC1SC2=NCCN2C1=O)Nc1ccc(Cl)cc1 (stereo unspecified)	-	-	-	-	-	-
N=c1oc2ccc(Cl)cc2cc1C(=O)Nc1ccc(F)cc1	.	.	-	-	-	.
COc1ccc(NN=Nc2nc3c([nH]2)c(=O)n(C)c(=O)n3C)cc1	67.4	.	-	-	-	-
C=CCN(c1ccc(Br)cc1C(=O)OC)S(C)(=O)=O	.	.	47	-	-	.
CN1/C(=C/C=C(C#N)C#N)C(C)(C)c2ccccc21	-	-	47	-	-	-
COc1ccc(-c2nn(CCC(=O)O)cc2/C=C2\SC(N)=NC2=O)cc1OC	89.6	-	-	-	-	-
CN(C(=O)CN1C(=O)C2C3CC(C(Br)C3Br)C2C1=O)C1CCCCC1 (stereo unspecified)	.	.	-	-	-	.
O=c1[nH]c(CN2CCN(c3ccc(O)cc3)CC2)nc2scc(-c3ccc(Cl)cc3)c12	66	-	-	-	-	-
CNc1nc2ccccc2n1/N=C/c1cccc(OC)c1OC	-	57.0	-	-	-	-
O=C(O)c1ccc(Nc2nc(-c3cccnc3)cs2)cc1O	.	.	-	-	-	.
O=C(CN1C(=O)NC(c2ccccc2)(c2ccccc2)C1=O)NCC(=O)Nc1ccc(F)cc1	.	.	-	-	-	.
O=C(Nc1ccc(N2CCCC2)cc1)c1ccc(Br)o1	94	-	-	-	-	-
CC(=O)NC1C(=O)N=C(SCC(=O)NC(C)c2ccccc2)NC1=O (stereo unspecified)	-	-	-	-	-	55.5
COc1cc(/C=N/NC(=O)C2c3ccccc3Oc3ccccc32)ccc1O	79.0	-	-	-	-	-
CSCC[C@H](NC(=O)Nc1ccc(S(N)(=O)=O)cc1)C(=O)O	-	.	-	-	-	-
COc1ccc(NS(=O)(=O)c2ccc(C)c(C(=O)NCCCN3CCCC3=O)c2)cc1	.	.	-	-	-	.
Cc1ccc(-c2cc(C(=O)Nc3ccccc3C)c3ccccc3n2)o1	65.7	-	-	-	-	-
Cc1ccc(C)n1-c1sccc1C(=O)O	95	-	.	.	.	93
CN(C)N1C(N)=C(C#N)C(c2ccsc2)C2=C1CC(C)(C)CC2=O (stereo unspecified)	-	-	-	-	-	-
SMILES	Mcl1-Noxa inh	Bim-Mcl-1	BCLXL inh	MCL1 BIM primary	GLD-1 RNA inh	Mcl1 Bid PPI
CCOC(=O)C(Cc1ccccc1)C(=O)Nc1ccc(N(CC)CC)cc1 (stereo unspecified)	60	-	-	-	-	-
COc1cc(/C=C2/NC(=O)N(c3cccc(Cl)c3)C2=O)ccc1O	59	-	-	-	-	-
N=c1oc2cc(O)ccc2cc1C(=O)Nc1nc2ccccc2s1	100	-	-	-	-	72
O=C(NCc1ccco1)c1cc2c(s1)CSC2	78.6	-	-	-	-	-
Cc1ccc(C)c(NS(=O)(=O)c2ccc(OCC(=O)N3CCCC3)cc2)c1	-	-	-	-	-	-
COc1cc(NC(=O)CSc2nnnn2C2CCCC2)cc(OC)c1	.	.	-	-	-	.
CCC(C)(C(=O)NC1CCCC1)N(Cc1cccs1)C(=O)c1ccccn1 (stereo unspecified)	-	-	-	-	-	-
Cc1ccc(N2NC(=O)/C(=C\c3cc4c(cc3[N+](=O)[O-])OCO4)C2=O)cc1C	100	-	-	-	-	-
CC(C)(C)OC(=O)N1CCC(NC(=O)c2ncn(Cc3ccccc3)c2C(=O)NC2CCN(C(=O)OC(C)(C)C)CC2)CC1	.	.	-	-	-	.
Cc1cc(C(C)C)n2c(nc3ccccc32)c1C#N	-	-	-	-	-	-
COc1ccc(-n2c(N)c(-c3nc4ccccc4n3C)sc2=S)cc1	89	-	-	-	-	-
C[C@@H]1CN(C(=O)c2nc3ccc(Cl)cn3c2CN(C)CCc2cnn(C)c2)C[C@H](C)O1	.	.	-	-	-	.
COc1cc2cc3c(N)c(C(=O)Nc4sc(C)c(C)c4C#N)sc3nc2cc1OC	98	-	-	-	-	66
N#C/C(=C(/O)C(Cl)(Cl)Cl)c1nc2ccccc2[nH]1	-	.	-	-	-	-
O=C(N/N=C/c1ccc(O)c(O)c1)c1ccc(CSc2cccc3cccnc23)cc1	76.1	-	-	-	-	-
COc1cc(OC)cc(C(=O)N(CCCN2C(=O)c3cccc4cccc(c34)C2=O)c2cccc(OC)c2)c1	-	-	-	-	-	83.7
N#CC1=C(N)C(C#N)(C#N)C(c2ccncc2)C2CN(C(=O)OCc3ccccc3)CC=C12 (stereo unspecified)	-	-	-	-	-	-
O=C(CN(C(=O)CNC(=O)c1ccco1)c1ccc2c(c1)OCCO2)NC1CCCC1	-	-	-	-	-	-
N=C1S/C(=C\c2ccco2)C(=O)N1c1ccc2c(c1)OCO2	84	-	-	-	-	-
COc1ccc(-c2c(C#N)c(N)nc3sc(C(=O)c4ccc(C)cc4)c(N)c23)cc1	-	-	-	-	-	-
O=C(/C=C/c1ccc(Cl)cc1)NC(=S)Nc1ccc(NC(=O)c2ccco2)cc1	-	-	-	-	-	55.9
O=C(CN1CCN(c2ccc(O)cc2)CC1)Nc1ccc(SC(F)F)cc1	70.1	-	-	-	-	-
Cc1cccc(NC(=O)N2CCCCCC2)c1	.	.	-	-	-	.
CCOC(=O)C1=C(CSc2nc(C)cc(C)c2C#N)OC(N)=C(C#N)C1c1ccccc1 (stereo unspecified)	-	-	-	-	-	-
O=C(NCc1cccnc1)/C(=C\c1ccc(-c2ccc(Br)cc2)o1)S(=O)(=O)c1ccccc1	-	-	-	-	-	52.1
O=C(O)C1CCC(NSc2ccccc2[N+](=O)[O-])CC1 (stereo unspecified)	-	.	-	-	-	-
CCN(CC)c1ccc(NC(=O)OC)cc1	68	-	-	-	-	-
CCN(CC)CCOC(=O)c1ccc(N/C=C(/C#N)c2nc(-c3ccc4c(c3)OCO4)cs2)cc1	69	.	-	-	-	63
COc1ccccc1OCC(=O)NNC(=O)Nc1ccc(Cl)cc1	-	-	-	-	-	-
